Assay [1] in a line: qHTS of pediatric cancer cell lines to identify multiple opportunities for drug repurposing: Primary screen for Saos-2 cells (AID 1347097). Further: nearly all actives have a fitted effect of over 40% in size. In outline:
(§1)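 Readout: CellTiter-Glo luminescence, 48 h treatment. Controls DMSO (neutral) and bortezomib 2.3 µM final (positive). Potency and efficacy taken from primary-screen concentration-response curves.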

Assay [2] can be described thus: qHTS of pediatric cancer cell lines to identify multiple opportunities for drug repurposing: Primary screen for SK-N-SH cells (AID 1347098). Further: nearly all actives have a fitted effect of over 65% in size. The essentials:
(§2)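 Cells (500-1,000/well) rested 5 h, then received compounds for 48 h; metabolically active cells were measured by CellTiter-Glo luminescence. Final concentrations spanned up to 46 µM (MIPE, 11-point) or 0.59 nM-46 µM (NPC, 8-point) in primary screens, 11-point in follow-ups.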
(qHTS replaces the single test concentration by a dilution series.)

A short description of assay [3]: qHTS of pediatric cancer cell lines to identify multiple opportunities for drug repurposing: Primary screen for NB1643 cells (AID 1347099). Further: nearly all actives have a fitted effect of over 50% in size. The essentials:
as §1

Assay [4] can be described thus: qHTS of pediatric cancer cell lines to identify multiple opportunities for drug repurposing: Primary screen for LAN-5 cells (AID 1347100). In outline: (§3)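 Viability after 48 h compound treatment at 37C, 500-1,000 cells/well, read as ATP luminescence with CellTiter-Glo. Primary screens used 11-point (MIPE, 0.78 nM-46 µM) or 8-point (NPC, 0.59 nM-46 µM) final concentrations; follow-up screens used 11-point dilutions.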

Assay [5] is described as follows: qHTS of pediatric cancer cell lines to identify multiple opportunities for drug repurposing: Primary screen for BT-12 cells (AID 1347101). Further: nearly all actives have a fitted effect of over 25% in size. The essentials: as §2
The nature of assay [6]: qHTS of pediatric cancer cell lines to identify multiple opportunities for drug repurposing: Primary screen for Rh18 cells (AID 1347102). Further: nearly all actives have a fitted effect of over 65% in size. The essentials:
as §3

Assay [7] in a line: qHTS of pediatric cancer cell lines to identify multiple opportunities for drug repurposing: Primary screen for OHS-50 cells (AID 1347103). Further: nearly all actives have a fitted effect of over 40% in size. In outline: as §2
Assay [8] is described as follows: qHTS of pediatric cancer cell lines to identify multiple opportunities for drug repurposing: Primary screen for RD cells (AID 1347104). Further: nearly all actives have a fitted effect of over 55% in size. In outline: as §1
Assay [9] is described as follows: qHTS of pediatric cancer cell lines to identify multiple opportunities for drug repurposing: Primary screen for MG 63 (6-TG R) cells (AID 1347105). Further: nearly all actives have a fitted effect of over 50% in size. In outline: as §1
A short description of assay [10]: qHTS of pediatric cancer cell lines to identify multiple opportunities for drug repurposing: Primary screen for control Hh wild type fibroblast cells (AID 1347106). Further: nearly all actives have a fitted effect of over 55% in size. In outline:
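Cells (500-1,000/well) in growth media were settled 5 h at 37 degrees C, then given compounds for 48 h. Viability was read as CellTiter-Glo luminescence. Primary runs used MIPE at 11 points (0.78 nM-46 µM) and NPC at 8 points (0.59 nM-46 µM); follow-ups used 11 points.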

Assay [11] in a line: qHTS of pediatric cancer cell lines to identify multiple opportunities for drug repurposing: Primary screen for Rh30 cells (AID 1347107). Further: nearly all actives have a fitted effect of over 75% in size. In outline: as §3
The nature of assay [12]: qHTS of pediatric cancer cell lines to identify multiple opportunities for drug repurposing: Primary screen for Rh41 cells (AID 1347108). Further: nearly all actives have a fitted effect of over 70% in size. In outline:
as §1

A short description of assay [13]: qHTS of pediatric cancer cell lines to identify multiple opportunities for drug repurposing: Confirmatory screen for NB1643 cells (AID 1347109). Further: nearly all actives have a fitted effect of over 45% in size. In outline:
as §3

Assay [14] is described as follows: qHTS of pediatric cancer cell lines to identify multiple opportunities for drug repurposing: Confirmatory screen for A673 cells (AID 1347110). Further: nearly all actives have a fitted effect of over 65% in size. The essentials: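 A673 cells seeded at 500-1,000 cells/well, rested 5 h, then dosed; primary MIPE 11-point (0.78 nM to 46 µM), NPC (0.59 nM to 46 µM); confirmatory 11-point. CellTiter-Glo luminescence after 48 h.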
Assay [15] can be described thus: qHTS of pediatric cancer cell lines to identify multiple opportunities for drug repurposing: Confirmatory screen for BT-12 cells (AID 1347112). Further: nearly all actives have a fitted effect of over 55% in size. In outline:
as §3

The nature of assay [16]: qHTS of pediatric cancer cell lines to identify multiple opportunities for drug repurposing: Confirmatory screen for LAN-5 cells (AID 1347113). Further: nearly all actives have a fitted effect of over 65% in size. The essentials: as §3
Assay [17] is described as follows: qHTS of pediatric cancer cell lines to identify multiple opportunities for drug repurposing: Confirmatory screen for DAOY cells (AID 1347114). Further: nearly all actives have a fitted effect of over 65% in size. In outline:
(§4)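 Viability measured as metabolically active cells via CellTiter-Glo luminescence following 48 hours of compound exposure, 11-point dilutions in confirmatory testing. 500-1,000 cells/well plated 5 hours before dosing; controls were DMSO and 2.3 µM bortezomib.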

Assay [18] can be described thus: qHTS of pediatric cancer cell lines to identify multiple opportunities for drug repurposing: Confirmatory screen for NB-EBc1 cells (AID 1347115). Further: nearly all actives have a fitted effect of over 45% in size. The essentials: as §3
Assay [19] can be described thus: qHTS of pediatric cancer cell lines to identify multiple opportunities for drug repurposing: Confirmatory screen for SK-N-MC cells (AID 1347111).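 Further: cells exposed to compound for 48 h before the readout; nearly all actives have a fitted effect of over 70% in size.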 The essentials:
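SK-N-MC cells at 500-1,000 cells/well in growth media were pre-incubated 5 h, then exposed to compounds at 11-point dilutions for 48 h at 37 degrees C, 5% CO2. Viability was read as CellTiter-Glo luminescence.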

Assay [20] can be described thus: qHTS of pediatric cancer cell lines to identify multiple opportunities for drug repurposing: Confirmatory screen for SJ-GBM2 cells (AID 1347116). Further: nearly all actives have a fitted effect of over 60% in size. The essentials:
as §4

These results are taken from PubChem BioAssay (NCATS).

Structures are written as SMILES. Inconclusive results are not listed. A number with no mark means an inactive call. Activity calls are given as the source filed them. The call rests on the fitted dose curve; in most records, active means well fitted curve in the direction sought with a large enough effect; inconclusive means small, poorly fitted or top-dose-only effect, or another doubt; inactive means no such curve, though single readings can be large; an effect the other way counts as inactive or inconclusive.
Potency means the concentration at half of the fitted maximal effect.

Regarding `Nc1nccc(Oc2ccc(NC(=O)c3c[nH]cc(-c4ccc(F)cc4)c3=O)cc2F)c1Cl`, the Potency in assay [1] is 18.7 µM (active); in assay [2], 6.81 µM (active); in assay [3], 14.8 µM (active); in assay [4], 1.18 µM (active); in assay [5], 13.7 µM (active); in assay [6] it was 18.7 µM (active). The Potency in assay [7] was 7.69 µM (active); in assay [8], 26.4 µM (active); in assay [9] it was 18.7 µM (active); in [12] it was 18.7 µM (active). Further, the Potency result in assay [10] and in assay [11] was “inactive” in each case.

For `CC1(C)CCC(c2ccc(Cl)cc2)=C(CN2CCN(c3ccc(C(=O)NS(=O)(=O)c4ccc(N[C@H](CCN5CCOCC5)CSc5ccccc5)c(S(=O)(=O)C(F)(F)F)c4)cc3)CC2)C1`, the Potency was 4.18 µM (active) in assay [1]; 24.1 µM (active) in [2]; 0.0093 µM (active) in assay [3]; 0.0093 µM (active) in [4]; 15.3 µM (active) in assay [5]; 0.0296 µM (active) in [6]. Also, the Potency in assay [7] is 5.44 µM (active); in assay [8], 10.5 µM (active); in assay [9], 9.35 µM (active); in assay [11], 9.35 µM (active); in [12] it was 5.9 µM (active); in assay [14], 8.27 µM (active). Also, the Potency in assay [17] is 9.27 µM (active). Besides, the Potency entry in [10], in assay [13], in assay [15], in [16] and in [18] was “inactive” in each case.

In the case of `COc1cccc2nc(-c3cccs3)nc(NN3C(=O)C=C(C)C3=O)c12`, the Potency in assay [1] is 0.743 µM (active); in assay [2] it was 0.271 µM (active); in [3] it was 0.743 µM (active); in [4], 0.0935 µM (active); in assay [5], 2.73 µM (active); in assay [6], 5.26 µM (active). The Potency was 1.72 µM (active) in [7]; 5.26 µM (active) in assay [8]; 2.96 µM (active) in assay [9]; 2.35 µM (active) in assay [12]; 0.657 µM (active) in assay [13]; 0.657 µM (active) in assay [19]. Further, the Potency was 10.4 µM (active) in assay [15]; 0.657 µM (active) in assay [16]; 5.22 µM (active) in assay [17]; 2.08 µM (active) in assay [18]; 7.37 µM (active) in assay [20]. Moreover, in assay [10], the Potency entry is “inactive”.

On to `COc1cc2c(Oc3ccc(-c4cnc(Nc5ccc(F)cc5)n(C)c4=O)cc3F)ccnc2cc1OCCCN1CCOCC1`, for which the Potency is 2.09 µM (active) in [1]; 15.2 µM (active) in [2]; 14.8 µM (active) in assay [3]; 1.18 µM (active) in [4]; 21.7 µM (active) in assay [5]; 2.64 µM (active) in [6]. Further, the Potency is 0.306 µM (active) in [7]; 9.35 µM (active) in assay [8]; 3.72 µM (active) in [9]; 23.5 µM (active) in assay [10]; 9.35 µM (active) in [11]; 4.69 µM (active) in assay [12]. In addition, the Potency in [13] was 11.7 µM (active); in [19], 2.93 µM (active); in assay [15], 20.8 µM (active); in assay [16] it was 7.37 µM (active); in assay [17], 11.7 µM (active); in assay [18], 18.5 µM (active). In assay [20], the Potency is 14.7 µM (active).

Take `CCCCCCCCCC(=O)N[C@@H](Cc1c[nH]c2ccccc12)C(=O)N[C@H](CC(N)=O)C(=O)N[C@@H](CC(=O)O)C(=O)N[C@@H]1C(=O)NCC(=O)N[C@@H](CCCN)C(=O)N[C@@H](CC(=O)O)C(=O)N[C@H](C)C(=O)N[C@@H](CC(=O)O)C(=O)NCC(=O)N[C@H](CO)C(=O)N[C@@H]([C@@H](C)CC(=O)O)C(=O)N[C@@H](CC(=O)c2ccccc2N)C(=O)O[C@@H]1C`: the Potency result in assay [1], in [2], in assay [3], in assay [4], in [5] and in [6] was “inactive” each time. For the same molecule, the Potency entry in [7], in [8], in [9], in [10], in assay [11] and in [12] was “inactive” in each case.

Take `C=CC(=O)Nc1cc2c(Nc3ccc(F)c(Cl)c3)ncnc2cc1C#CC(C)(C)N1CCN(C)CC1`: the Potency in assay [1] is 4.18 µM (active); in [2] it was 3.83 µM (active); in assay [3] it was 0.526 µM (active); in assay [4], 2.96 µM (active); in assay [5], 21.7 µM (active); in [6] it was 4.69 µM (active). In addition, the Potency in assay [7] is 3.85 µM (active); in assay [8], 5.9 µM (active); in [9], 5.9 µM (active); in assay [11], 11.8 µM (active); in [12], 9.35 µM (active); in assay [13] it was 5.37 µM (active). The Potency was 4.27 µM (active) in assay [14]; 1.91 µM (active) in [19]; 17 µM (active) in assay [15]; 5.37 µM (active) in assay [16]; 4.79 µM (active) in assay [17]; 15.1 µM (active) in assay [18]. Further, the Potency in [20] was 6.03 µM (active). Further, in [10], the Potency entry is “inactive”.

For `CN(C)c1nc(Cc2ccc(NC(=O)c3ccc4ccccc4c3)cc2)nc(Cl)c1CC(=O)O`, the Potency entry in assay [1], in [2], in assay [3], in assay [4], in [5] and in assay [6] was “inactive” each time. Moreover, the Potency result in assay [7], in assay [8], in assay [9], in assay [10], in [11] and in assay [12] was “inactive” throughout.

`COc1cc2c(NC3CCN(C(C)C)CC3)nc(C3CCCCC3)nc2cc1OCCCN1CCCC1`: the Potency is 18.7 µM (active) in assay [1]; 10.8 µM (active) in assay [2]; 20.9 µM (active) in assay [3]; 20.9 µM (active) in assay [4]; 27.3 µM (active) in [5]; 23.5 µM (active) in assay [6]. Moreover, the Potency in assay [7] is 19.3 µM (active); in assay [8], 11.8 µM (active); in assay [9], 23.5 µM (active); in [10], 20.9 µM (active); in [11], 18.7 µM (active); in [12], 11.8 µM (active). Moreover, the Potency in [13] is 23.3 µM (active); in [19], 4.14 µM (active); in [17], 9.27 µM (active).
